High-throughput results from PubChem.
Only a selection was taken, and hits are over-represented in it overall.
Cruzain inh Det: cruzain (T. cruzi) inhibition with detergent. Potency, µM, usual class: inhibitors. 200,000 compounds, 0.43% hits. P25779. purified cruzain, Z-FR-AMC fluorescence, 0.01% Triton; further: nearly all actives have a fitted effect of over 40% in size
Target sequence (P25779 123-467 limits assumed): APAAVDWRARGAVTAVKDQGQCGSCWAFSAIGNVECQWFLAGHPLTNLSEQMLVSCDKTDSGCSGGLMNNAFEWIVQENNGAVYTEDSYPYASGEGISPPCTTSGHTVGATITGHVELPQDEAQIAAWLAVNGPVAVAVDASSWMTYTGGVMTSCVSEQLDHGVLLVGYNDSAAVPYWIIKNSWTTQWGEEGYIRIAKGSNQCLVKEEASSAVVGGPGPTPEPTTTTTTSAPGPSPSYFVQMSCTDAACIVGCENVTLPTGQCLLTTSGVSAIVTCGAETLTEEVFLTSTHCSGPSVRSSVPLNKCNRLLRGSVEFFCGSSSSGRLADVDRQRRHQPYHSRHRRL
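Cysteine protease activity tested under reducing, mildly acidic conditions (100 mM sodium acetate pH 5.5, 5 mM DTT) plus 0.01% Triton X-100. Cruzain 1.5 nM; substrate Z-FR-AMC 2 uM; 15 min compound preincubation at room temperature.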
Cruzain inh noDet: inhibitors of Trypanosoma cruzi cruzain without detergent; P25779; purified cruzain, Z-FR-AMC fluorescence, no detergent; Potency, µM, actives largely listed as inhibitors; 200,000 compounds, 2.3% hits; further: nearly all actives have a fitted effect of over 40% in size
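Purified cruzain at 1.5 nM, pre-incubated 15 min with compound at room temperature in 100 mM sodium acetate pH 5.5, 5 mM DTT, 0.00005% Triton X-100. Reaction started with 2 uM Z-FR-AMC; AMC fluorescence increase over 60 s gives rate.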
NS1 function inh: influenza NS1 inhibition; Potency, µM (highest dose often 46.1 µM); 270,000 compounds, 0.4% hits; AID 2326; calls by dose curve; further: actives are rising curves; nearly all actives have a fitted effect of over 50% in size
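S. cerevisiae expressing influenza A NS1, grown in glucose, washed, then diluted 1:100 into pH 6.0 -URA galactose medium with 23 nl compound. Growth recovery read as OD600; NS1-free strain serves as control.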
Of the large screens only hits and unclear results are named; the others gave an inactive call; ! = not confirmed by another sample. Unless noted, the call rests on the fitted dose curve; in most records, active means well fitted curve in the direction sought with a large enough effect; inconclusive means small, poorly fitted or top-dose-only effect, or another doubt; inactive means no such curve, though single readings can be large; an effect the other way counts as inactive or inconclusive.

CCC1(C)Cc2nc3[nH]c(=S)n(-c4ccc(C)cc4)c(=O)c3cc2CO1 (stereo not drawn)	Cruzain inh noDet 20µM
COc1ccccc1CNC(=O)CCn1cnc2ccccc2c1=O	none (no result: NS1 function inh)
CC(C)(C)OC(=O)N/N=C/c1ccc(N2CCOCC2)s1	NS1 function inh inconclusive
CC(C)=CCc1c2c(c3occ(-c4ccc(O)cc4)c(=O)c3c1O)C=CC(C)(C)O2	Cruzain inh noDet inconclusive
Cc1ccc(SC/C(O)=C(\C#N)c2nc3ccccc3s2)cc1	Cruzain inh noDet 25.1µM
Cc1c2cccc(Sc3ccccc3)c2c2c3c(cccc13)[S+](c1ccccc1)C2 (stereo not drawn)	Cruzain inh noDet 2.5µM
O=C(CSc1nc2c(sc3ccccc32)c(=O)n1-c1ccccc1)NCc1ccco1	Cruzain inh noDet inconclusive, NS1 function inh inconclusive
CCc1ccccc1Nc1sc(C(=O)c2cccc(OC)c2)c(N)c1S(=O)(=O)c1ccccc1	Cruzain inh noDet 7.94µM (no result: NS1 function inh)
Cc1cc(=O)oc2c(CN(CC(C)C)CC(C)C)c(O)ccc12	Cruzain inh Det 25µM, Cruzain inh noDet inconclusive
CCN1CCN(c2nc3c(C)cccn3c(=O)c2/C=C(\C#N)S(=O)(=O)c2ccc(Cl)cc2)CC1	none (no result: Cruzain inh Det, Cruzain inh noDet)
CCOC(=O)c1c(-c2ccc(F)cc2)csc1NC(=O)c1c(-c2ccccc2)noc1C	none
Cc1nc(N)nc2ccccc12	none
O=C(Oc1ccccc1)N1CCC2(CCCN(c3ccc(-c4ccccc4)cc3)C2)CC1	Cruzain inh noDet 13µM (no result: NS1 function inh)
O=C(COc1ccccc1)NC(=S)Nc1ccc2c3c(cccc13)CC2	Cruzain inh noDet inconclusive
CCOc1cc(/C=N/NC(N)=O)cc(Br)c1OCC(=O)Nc1cccc2ccccc12	Cruzain inh noDet 6.3µM
Cc1ccc(C(=O)COC(=O)C(Cc2c[nH]c3ccccc23)NC(=O)c2ccc(C(C)(C)C)cc2)cc1 (stereo not drawn)	Cruzain inh noDet 10µM (no result: NS1 function inh)
Cc1ccc(CCNc2nc3c(S(=O)(=O)c4ccc(C)cc4)nnn3c3ccsc23)cc1	none (no result: NS1 function inh)
CS(=O)(=O)N(CC(=O)N/N=C/c1cc([N+](=O)[O-])ccc1Cl)c1ccccc1	none
COc1cc(NS(=O)(=O)c2ccc(Nc3nc(-c4cccc([N+](=O)[O-])c4)cs3)cc2)nc(OC)n1	Cruzain inh noDet 31.6µM
c1ccc(Nc2nc3ccccc3[nH]2)nc1	Cruzain inh Det 25.1µM, Cruzain inh noDet 10µM
Cc1ccc(-c2nnc3ccccc3c2C(=O)Nc2ccccc2F)cc1	Cruzain inh noDet 25.1µM (no result: NS1 function inh)
COc1ccccc1NS(=O)(=O)c1cccc2cccnc12	none
COc1ccccc1C(=O)N(c1ccc(C)cc1)S(=O)(=O)c1ccc(Cl)cc1	none (no result: NS1 function inh)
O=[N+]([O-])c1ccccc1S(=O)(=O)N1CCc2ccccc2C1	none (no result: Cruzain inh Det, Cruzain inh noDet)
Cc1cccc(-c2nc(SCCCOc3cc(C)c(Cl)c(C)c3)n3[nH]c(=O)cc3n2)c1	none (no result: NS1 function inh)
c1coc(-c2nc3ccccc3nc2-c2ccco2)c1	Cruzain inh Det 14µM, Cruzain inh noDet 13µM
C=C(C)C1CC[C@]2(CO)CC[C@@]3(C)[C@H](CCC4[C@@]5(C)CCC(O)C(C)(C)C5CC[C@@]43C)C12 (stereo partly drawn)	none (no result: NS1 function inh)
Cc1nc(C)c(CCNC(=O)c2cccc(Cl)c2)s1	Cruzain inh Det inconclusive
CCOc1ccc2nc(N3C(=O)/C(=C/c4ccccc4)NC3=S)sc2c1	Cruzain inh noDet 12.6µM
COc1ccc2nc(N3C(=O)/C(=C/c4ccccc4)NC3=S)sc2c1	Cruzain inh noDet 12.6µM
Nc1nonc1-c1nc2ccccc2n1CC(=O)Nc1cccc(Cl)c1Cl	none (no result: NS1 function inh)
CCOc1ccc(N2C(=O)CC(Sc3ncccn3)C2=O)cc1 (stereo not drawn)	none
Clc1ccc(CCNc2nc3ccccc3n3nnnc23)cc1	Cruzain inh noDet 25µM
Cc1cccc(C(=O)N2c3ccccc3C(=O)OC2c2ccc3c(c2)OCO3)c1 (stereo not drawn)	Cruzain inh noDet inconclusive
O=c1cc2nc(-c3cccs3)nc(SCCOc3ccc(Cl)cc3)n2[nH]1	none (no result: NS1 function inh)
O=c1oc(-c2ccco2)nc2ccccc12	none
COc1ccccc1-c1nccc(NCc2cccs2)n1	Cruzain inh noDet inconclusive (no result: NS1 function inh)
CCCCC[C@H](O)/C=C/[C@H]1OC(O)C[C@H](O)[C@@H]1C/C=C\CC(=O)O (stereo partly drawn)	none (no result: NS1 function inh)
COc1ccc(-c2cc3ccccc3oc2=O)cc1NC(=O)c1ccc([N+](=O)[O-])o1	none
